This is an account of results in PubChem BioAssay.

The test system of assay [1] is Human papillomavirus type 1a protein E7 (residues 44-93). In words: small molecules binding HPV E7 44-93 – biochemical, small-molecule microarray, residues 44-93, 635 nm fluorescence, primary screen (AID 1108).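 Also: E7 fragment applied at 1 µg/mL in TBST for 1 h at 4 C; score combines spot fluorescence with its signal to noise ratio.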 The settings on record: fluorescence 635 nm, higher = more signal.
Assay [2] can be described thus: hepatitis C replication reporter changes, two-sided – Huh7 cells, luciferase reporter, HCV replication inhibitor project, primary screen (AID 1109).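 Also: huh7 hepatoma cells harbouring a luciferase neomycin HCV replicon reporter; luciferase luminescence as measure of HCV replicon replication; test concentration not given here.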 The settings on record: Huh7 HCV replicon luciferase reporter, 48 h; higher = more signal. For orientation: A reporter such as luciferase makes a cellular process visible.
Assay [3] deals with Left-right determination factor 2 (Homo sapiens) (UniProt O00292). In words: small molecules binding LEFTY2 protein – biochemical, small-molecule microarray, 635 nm fluorescence scan, primary screen (AID 1110). As to conditions: higher = more signal.
Chain of Left-right determination factor 2 (Homo sapiens) (O00292 whole entry, looked up): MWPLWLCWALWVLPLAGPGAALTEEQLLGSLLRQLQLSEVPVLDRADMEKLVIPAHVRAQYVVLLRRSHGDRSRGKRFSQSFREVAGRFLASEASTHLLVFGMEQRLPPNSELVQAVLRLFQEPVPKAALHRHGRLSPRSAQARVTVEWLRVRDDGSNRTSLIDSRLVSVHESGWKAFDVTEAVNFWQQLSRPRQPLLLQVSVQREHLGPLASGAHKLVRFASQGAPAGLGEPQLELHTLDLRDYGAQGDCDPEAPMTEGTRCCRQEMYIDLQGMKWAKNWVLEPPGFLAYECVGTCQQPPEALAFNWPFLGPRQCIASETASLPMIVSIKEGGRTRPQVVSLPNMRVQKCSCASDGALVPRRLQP
In assay [4] the target is Calmodulin-1 (Homo sapiens) (UniProt P0DP23). The experiment in a line: small molecules binding calmodulin-1 with EGTA – biochemical, small-molecule microarray, Cy5-labelled CALM1, profiling panel (AID 1111).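 Also: labelled calmodulin applied in Tris saline Tween buffer holding calcium plus EGTA and DTT.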 The settings on record: Cy5-CALM1 binding fluorescence, higher = more signal.
The target is the same in assay [5]. In words: small molecules binding Ca-loaded calmodulin-1 – biochemical, small-molecule microarray, Cy5-labelled CALM1, plus calcium, artefact control for SMM control-protein annotation, profiling panel (AID 1112).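 Also: score merges spot fluorescence with signal to noise from triplicate slides.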 As to conditions: Cy5-CALM1 binding fluorescence, higher = more signal.
The nature of assay [6]: probe aWnt5a binding to arrayed compounds – biochemical, biotinylated probe, 635/667 nm fluorescence, primary screen (AID 1113).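 Also: score merges 667 nm fluorescence intensity with signal-to-noise per printed feature.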 The settings on record: small-molecule microarray, higher = more signal.
Assay [7] in a line: probe aShh binding to arrayed compounds – biochemical, biotinylated probe, 635/667 nm fluorescence, primary screen (AID 1114).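 Also: probe is biotin-labelled aShh protein from a stem cell growth factor screen; measures binding of labelled protein to compounds printed on the slide; score merges feature fluorescence at 667 nm with signal-to-noise.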 As to conditions: small-molecule microarray, higher = more signal.
Assay [8] in a line: probe aNog binding to arrayed compounds – biochemical, biotinylated probe, 635/667 nm fluorescence, primary screen (AID 1115).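 Also: probe is biotinylated aNog protein used at 0.15 µg/mL for 1 h at 4 C; z-score combines 667 nm fluorescence of each spot with its signal to noise.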 The settings on record: small-molecule microarray, higher = more signal.
The target of assay [9] is Torsin-1A-interacting protein 1 (Homo sapiens) (UniProt Q5JTV8). In words: compound microarray binding of lysate hLAP1 – cell lysate, small-molecule microarray, COS7 lysate, 635/667 nm fluorescence, primary screen (AID 1116). The settings on record: 635 nm fluorescence, higher = more signal.
Chain of Torsin-1A-interacting protein 1 (Homo sapiens) (Q5JTV8 whole entry, looked up): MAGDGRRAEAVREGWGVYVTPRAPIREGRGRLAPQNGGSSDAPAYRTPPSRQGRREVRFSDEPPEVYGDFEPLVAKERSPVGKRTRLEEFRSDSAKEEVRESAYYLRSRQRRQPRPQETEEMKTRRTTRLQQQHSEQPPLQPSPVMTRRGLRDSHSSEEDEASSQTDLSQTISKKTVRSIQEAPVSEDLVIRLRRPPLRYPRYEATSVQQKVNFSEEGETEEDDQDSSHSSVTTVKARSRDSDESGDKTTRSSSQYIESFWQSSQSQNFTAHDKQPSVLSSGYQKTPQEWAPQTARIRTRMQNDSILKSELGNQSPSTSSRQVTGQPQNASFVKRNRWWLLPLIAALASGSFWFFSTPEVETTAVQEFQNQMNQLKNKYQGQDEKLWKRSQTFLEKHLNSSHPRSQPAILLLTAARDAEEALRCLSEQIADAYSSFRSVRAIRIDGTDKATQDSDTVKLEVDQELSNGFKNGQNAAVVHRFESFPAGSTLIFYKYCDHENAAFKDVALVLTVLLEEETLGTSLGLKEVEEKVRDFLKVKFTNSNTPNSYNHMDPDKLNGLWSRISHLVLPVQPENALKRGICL
Assay [10] concerns the target Alpha-bungarotoxin (Bungarus multicinctus) (UniProt P60615). In words: compounds binding labelled alpha-BTX control protein – biochemical, small-molecule microarray, Alexa647 label, 635/667 nm fluorescence, artefact control for SMM control protein annotation, profiling panel (AID 1117). The settings on record: alpha-BTX-A647 binding fluorescence, higher = more signal.

Another assay concerns the target Albumin (Bos taurus) (UniProt P02769). The experiment in a line: compounds binding labelled BSA control protein – biochemical, small-molecule microarray, Alexa647 label, 635/667 nm fluorescence, artefact control for SMM control protein annotation, profiling panel (AID 1118).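 Also: score merges 667 nm emission intensity and signal-to-noise per printed compound spot.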 The settings on record: BSA-A647 binding, fluorescence 635 nm, higher = more signal.
Assay [11] in a line: probe aXIP binding to arrayed compounds – biochemical, NeuroSMM set, 635/667 nm fluorescence, primary screen (AID 1119).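 Also: probe is the protein aXip251-270 applied at 1 µg/mL to compound-printed slides; binding of probe to printed compounds measured as 667 nm fluorescence plus signal to noise.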 As to conditions: small-molecule microarray, higher = more signal, called active from +8 up or from −8 down.
Assay [12] in a line: probe aNOTCH3 binding on compound microarray – biochemical, small-molecule microarray, 635/667 nm fluorescence, primary screen (AID 1120).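 Also: probe is a biotin-tagged antibody raised against NOTCH3 rather than NOTCH3 protein; score merges spot fluorescence near 667 nm with spot signal to noise.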 As to conditions: higher = more signal.
Assay [13] can be described thus: probe aNOTCH2 binding on compound microarray – biochemical, small-molecule microarray, 635/667 nm fluorescence, primary screen (AID 1121).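 Also: score merges feature fluorescence read at 667 nm with its signal to noise.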 As to conditions: higher = more signal.
For assay [14], the target named is Carbonic anhydrase 2 (Homo sapiens) (UniProt P00918). The experiment in a line: compounds binding carbonic anhydrase 2 – biochemical, small-molecule microarray, Alexa647-labelled CAII, profiling panel (AID 1122). As to conditions: CAII-A647 binding fluorescence, higher = more signal.
Assay [15] can be described thus: COS7 lysate on small-molecule microarray, probe aHis, 635 nm (AID 1123).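 Also: z-score combines 667nm fluorescence intensity with signal-to-noise per printed compound spot.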 The settings on record: COS7 cell lysate, fluorescence, higher = more signal.
A short description of assay [16]: probe aLAP1 signal on lysate-treated microarray – cell lysate, small-molecule microarray, COS7 lysate, primary screen (AID 1124).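 Also: lysate comes from COS7 cells expressing LAP1 and is applied at 0.3 µg/mL; score merges spot fluorescence near 667 nm with signal-to-noise over triplicate slides.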 The settings on record: probe aLAP1, fluorescence, higher = more signal.
A further assay concerns Sam68 (KHDRBS1). The experiment in a line: compounds binding KHDRBS1 protein – biochemical, small-molecule microarray, 635 nm fluorescence, primary screen (AID 1125).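 Also: score merges 667 nm channel intensity with signal to noise over triplicate slides.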 The settings on record: higher = more signal.
The subject of assay [17] is Chordin-like protein 2 (CHRDL2). In words: compounds binding chordin-like 2 – biochemical, small-molecule microarray, 635 nm fluorescence, primary screen (AID 1126).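 Also: printed compound slides probed with Chrdl2 protein at 4 µg/mL for 1 h at 4 C; score merges 667 nm emission intensity with signal to noise over three replicate slides.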 As to conditions: fluorescence 635 nm, higher = more signal.
Assay [18] has as its target Concanavalin-A (Canavalia ensiformis) (UniProt P02866). In words: compounds binding concanavalin A lectin – biochemical, small-molecule microarray, Alexa647 label, 635 nm, artefact control for SMM control protein annotation, primary screen (AID 1127).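 Also: z combines 667 nm emission intensity with signal-to-noise across three replicate slides.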 As to conditions: ConA-A647 binding fluorescence, higher = more signal.

Active and inactive are the calls of the source.

Chain of Concanavalin-A (Canavalia ensiformis) (P02866 whole entry, looked up): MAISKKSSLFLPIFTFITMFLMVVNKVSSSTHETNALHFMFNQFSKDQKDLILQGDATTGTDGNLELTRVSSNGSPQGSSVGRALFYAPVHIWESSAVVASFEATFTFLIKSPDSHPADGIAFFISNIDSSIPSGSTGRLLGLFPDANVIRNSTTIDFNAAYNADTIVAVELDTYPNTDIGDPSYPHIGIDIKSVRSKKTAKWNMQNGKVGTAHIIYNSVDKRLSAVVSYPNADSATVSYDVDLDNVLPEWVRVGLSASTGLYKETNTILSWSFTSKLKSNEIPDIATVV
Chain of Albumin (Bos taurus) (P02769 whole entry, looked up): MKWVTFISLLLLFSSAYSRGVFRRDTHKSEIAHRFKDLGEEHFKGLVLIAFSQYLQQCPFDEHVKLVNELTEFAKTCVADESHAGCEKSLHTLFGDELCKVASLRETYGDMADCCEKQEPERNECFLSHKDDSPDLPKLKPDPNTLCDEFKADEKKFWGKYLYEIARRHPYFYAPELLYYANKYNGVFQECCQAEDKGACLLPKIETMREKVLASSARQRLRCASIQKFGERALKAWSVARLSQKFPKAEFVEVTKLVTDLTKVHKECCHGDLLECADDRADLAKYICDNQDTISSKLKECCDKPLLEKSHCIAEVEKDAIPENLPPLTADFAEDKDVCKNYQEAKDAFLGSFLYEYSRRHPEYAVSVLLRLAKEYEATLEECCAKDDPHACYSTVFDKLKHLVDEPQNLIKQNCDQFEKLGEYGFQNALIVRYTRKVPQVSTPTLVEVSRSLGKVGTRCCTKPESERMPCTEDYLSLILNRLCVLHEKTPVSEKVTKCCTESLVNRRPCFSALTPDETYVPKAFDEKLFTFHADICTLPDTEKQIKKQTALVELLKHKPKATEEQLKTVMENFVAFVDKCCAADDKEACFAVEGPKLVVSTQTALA
Chain of Alpha-bungarotoxin (Bungarus multicinctus) (P60615 whole entry, looked up): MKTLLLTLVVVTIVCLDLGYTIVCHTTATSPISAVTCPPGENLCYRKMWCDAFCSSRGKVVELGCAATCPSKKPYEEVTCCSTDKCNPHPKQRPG

In the case of `COCCOC(=O)N1C(=O)[C@@]2(c3ccccc31)[C@H](C(=O)Nc1nc3ccccc3s1)[C@H]1C(=O)O[C@H](c3ccccc3)[C@H](c3ccccc3)N1[C@@H]2c1ccc(OCCO)cc1`, the composite z-score was 1.37 in assay [1]; 0.382 in assay [3]; 1.31 in [4]; 0.773 in assay [5]; 0.135 in [6]; -0.0626 in assay [7]. Also, the composite z-score in [8] is 0.544; in assay [9] it was 0.96; in assay [10], 1.6; with Albumin (Bos taurus), 0.735; in assay [12] it was 0.127; in assay [13], -0.169. In addition, the composite z-score in assay [14] was 0.287; in assay [15], 2.33; in assay [16], 1.39; in the assay on Sam68 (KHDRBS1), 1.29; in assay [17], 0.594; in [18] it was 1.16. This compound also displayed a z-score in assay [2] of -2.05. Moreover, in assay [11], the composite Z-score is -0.533 (inactive).
On to `CC=CC(O)C1C=CC2C(=O)N(c3ccccc3)C(=O)C2N1Nc1ccc(C(C)C)cc1` (stereo not given), for which the composite z-score in [1] worked out at 1.42; in assay [3] it was 0.363; in assay [4] it was 1.42; in assay [5], 0.138; in assay [6], 0.0194; in [7] it was 0.0469. The composite z-score in assay [8] was determined as 1.65; in assay [9], 0.37; in assay [10] it was 1.78; in the assay with Albumin (Bos taurus) it was 0.98; in assay [12], 0.271; in assay [13], 0.0751. Also, the composite z-score in [14] came to 0.641; in [15], 3.26; in [16] it was 0.3; with Sam68 (KHDRBS1), 1.3; in [17], 0.0045; in assay [18], 1.11. The compound also showed a z-score in assay [2] of 0.837. Besides, the composite Z-score in assay [11] is 0.609 (inactive).
In the case of `COCCCNC(=O)[C@@]1(c2ccc([N+](=O)[O-])cc2)CC(=O)N(CC23CC4CC(CC(C4)C2)C3)[C@@H]1c1ccc(CO)cc1`, the composite z-score was 1.37 in assay [1]; 1.13 in assay [3]; -0.121 in assay [4]; -0.548 in [5]; -0.109 in [6]; -0.0119 in assay [7]. The composite z-score in assay [8] is -0.761; in [9] it was 0.422; in assay [10], 0.572; in the assay with Albumin (Bos taurus), 0.197; in [12], 0.204; in assay [13], -0.117. In addition, the composite z-score turned out to be 0.43 in assay [14]; 0.726 in assay [15]; 0.375 in assay [16]; 1.28 with Sam68 (KHDRBS1); 0.556 in assay [17]; 1.08 in [18]. Also, the z-score in assay [2] is -2.47. Besides, in [11], the composite Z-score is 0.324 (inactive).
`CS(=O)(=O)CCOC(=O)C1=CC(c2ccc(CO)cc2)=CC(C2CC2)N(Cc2cc3c(cc2Br)OCO3)C=C1C(=O)OCCS(C)(=O)=O` (stereo not given): the composite z-score in assay [1] is 1.41; in [3] it was 0.462; in [4] it was 1.38; in assay [5] it was 0.23; in assay [6] it was -0.0124; in [7], 0.171. The composite z-score in assay [8] is 0.446; in assay [9], 1.18; in [10], 1.77; with Albumin (Bos taurus), 0.381; in [12], 0.143; in [13], -0.0902. Also, the composite z-score in assay [14] was 0.618; in assay [15], 2.29; in assay [16], 0.487; in the assay with Sam68 (KHDRBS1), 1.3; in assay [17], 0.37; in assay [18], 0.927. Also, the z-score in assay [2] was -2.3. Also, the composite Z-score in [11] is -0.0662 (inactive).
With `Cc1ccc(F)cc1S(=O)(=O)N[C@@H]1CCN(Cc2ccc(-c3ccccc3)cc2)C1`, the composite z-score is 0.504 in assay [1]; 0.473 in assay [3]; -0.452 in [4]; -0.578 in assay [5]; -0.129 in assay [6]; -0.0011 in assay [7]. Besides, the composite z-score in [8] was -0.316; in assay [9] it was 0.668; in [10] it was 0.116; with Albumin (Bos taurus), 0.413; in [12] it was -0.126; in assay [13], -0.0598. Further, the composite z-score in [14] was 0.482; in assay [15], 0.249; in assay [16], 0.625; in the assay on Sam68 (KHDRBS1) it was 0.581; in [17] it was 0.776; in [18], -0.0888. In assay [2], this compound yielded a z-score of -4.36. In addition, in assay [11], the composite Z-score is -0.569 (inactive).
With `CC(C)c1ccc(NN2C(C(O)c3cccc(O)c3)C=CC3C(=O)N(c4ccccc4)C(=O)C32)cc1` (stereo not given), the composite z-score in [1] was 1.43; in [3], -0.136; in [4] it was 1.93; in assay [5], 0.904; in assay [6], -0.0583; in [7] it was 0.0588. Besides, the composite z-score in assay [8] stood at 1.78; in assay [9] it was 1.5; in assay [10], 1.31; with Albumin (Bos taurus), 1; in assay [12], 0.374; in [13], 0.0572. Moreover, the composite z-score was 0.798 in assay [14]; 2.53 in assay [15]; 0.279 in assay [16]; 1.35 in the assay on Sam68 (KHDRBS1); -0.678 in assay [17]; 1.14 in assay [18]. This compound also had a z-score in assay [2] of 0.141. For the same compound, the composite Z-score in assay [11] is 1 (inactive).
